These compounds were tested on WHIM2 (cells of a triple-negative basal-like breast cancer xenograft) (assay: cell viability of combination (% of vehicle); higher = less cytotoxic). Settings: 1 µM; 72 h; partner dose: 10 nM.
Protocol: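 PDX cells were treated for 72 h with each drug at 1 µM plus afatinib (10 nM; 1 µM for WHIM30). Luciferase viability is expressed as percent of vehicle.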

Point of comparison: CN(C(=O)CN(CCO)CC(=O)N(C)C(C)(C)Cc1ccccc1)C(C)(C)Cc1ccccc1 [Oxethazaine] + CN(C)C/C=C/C(=O)Nc1cc2c(Nc3ccc(F)c(Cl)c3)ncnc2cc1O[C@H]1CCOC1 [Afatinib], “cell viability of combination” value 41.4. Against it:
- Cl.Cl.O=C1c2c(O)ccc(O)c2C(=O)c2c(NCCNCCO)ccc(NCCNCCO)c21 [Mitoxantrone HCl] + CN(C)C/C=C/C(=O)Nc1cc2c(Nc3ccc(F)c(Cl)c3)ncnc2cc1O[C@H]1CCOC1 [Afatinib] — lower, 13.5
- COc1cc(Nc2c(C#N)cnc3cc(OCCCN4CCN(C)CC4)c(OC)cc23)c(Cl)cc1Cl [Bosutinib (SKI-606)] + CN(C)C/C=C/C(=O)Nc1cc2c(Nc3ccc(F)c(Cl)c3)ncnc2cc1O[C@H]1CCOC1 [Afatinib] — lower, 38
- C#Cc1cccc(Nc2ncnc3cc(OCCOC)c(OCCOC)cc23)c1 [Erlotinib] + CN(C)C/C=C/C(=O)Nc1cc2c(Nc3ccc(F)c(Cl)c3)ncnc2cc1O[C@H]1CCOC1 [Afatinib] — higher, 42
- Nc1ccc2cc3ccc([NH3+])cc3nc2c1.Nc1ccc2cc3ccc([NH3+])cc3nc2c1.O=S(=O)([O-])[O-] [Proflavine Hemisulfate] + CN(C)C/C=C/C(=O)Nc1cc2c(Nc3ccc(F)c(Cl)c3)ncnc2cc1O[C@H]1CCOC1 [Afatinib] — lower, 29.5
- CN(C)CC=CC(=O)Nc1cc2c(Nc3ccc(F)c(Cl)c3)ncnc2cc1OC1CCOC1.O=C(O)C=CC(=O)O.O=C(O)C=CC(=O)O (centres undefined) [Afatinib dimaleate] + CN(C)C/C=C/C(=O)Nc1cc2c(Nc3ccc(F)c(Cl)c3)ncnc2cc1O[C@H]1CCOC1 [Afatinib] — lower, 35.4
- COc1ncc(-c2ccc3nccc(-c4ccnnc4)c3c2)cc1NS(=O)(=O)c1ccc(F)cc1F + CN(C)C/C=C/C(=O)Nc1cc2c(Nc3ccc(F)c(Cl)c3)ncnc2cc1O[C@H]1CCOC1 [Afatinib] — lower, 15.7
- O=C(O)c1cc(O)c(O)c(O)c1 [Gallic acid] + CN(C)C/C=C/C(=O)Nc1cc2c(Nc3ccc(F)c(Cl)c3)ncnc2cc1O[C@H]1CCOC1 [Afatinib] — higher, 46.3
- COc1cc2nccc(Oc3ccc(NC(=O)NC4CC4)c(Cl)c3)c2cc1C(N)=O [Lenvatinib (E7080)] + CN(C)C/C=C/C(=O)Nc1cc2c(Nc3ccc(F)c(Cl)c3)ncnc2cc1O[C@H]1CCOC1 [Afatinib] — lower, 32.5
- CO[C@@]12[C@H](COC(N)=O)C3=C(C(=O)C(C)=C(N)C3=O)N1C[C@@H]1N[C@@H]12 [Mitomycin C] + CN(C)C/C=C/C(=O)Nc1cc2c(Nc3ccc(F)c(Cl)c3)ncnc2cc1O[C@H]1CCOC1 [Afatinib] — lower, 35.1
- O=C(C=Cn1cnc(-c2cc(C(F)(F)F)cc(C(F)(F)F)c2)n1)NNc1cnccn1 + CN(C)C/C=C/C(=O)Nc1cc2c(Nc3ccc(F)c(Cl)c3)ncnc2cc1O[C@H]1CCOC1 [Afatinib] — higher, 41.9
- C=CC(=O)Nc1cc(Nc2nccc(-c3cn(C)c4ccccc34)n2)c(OC)cc1N(C)CCN(C)C + CN(C)C/C=C/C(=O)Nc1cc2c(Nc3ccc(F)c(Cl)c3)ncnc2cc1O[C@H]1CCOC1 [Afatinib] — lower, 34.9
- CC(=O)C1(O)Cc2c(O)c3c(c(O)c2C(OC2CC(N)C(O)C(C)O2)C1)C(=O)c1ccccc1C3=O.Cl (centres undefined) [Idarubicin HCl] + CN(C)C/C=C/C(=O)Nc1cc2c(Nc3ccc(F)c(Cl)c3)ncnc2cc1O[C@H]1CCOC1 [Afatinib] — lower, 11.7
- CNCCC(Oc1cccc2ccccc12)c1cccs1.Cl (centres undefined) [Duloxetine HCl] + CN(C)C/C=C/C(=O)Nc1cc2c(Nc3ccc(F)c(Cl)c3)ncnc2cc1O[C@H]1CCOC1 [Afatinib] — lower, 41.1

From the supplement of paper PMC6992640
